Screening results as filed in PubChem.
An excerpt weighted towards active compounds, which were near 11% of everything screened.
HP1b chromo inh: blocks HP1-beta chromodomain binding to methylated histone tails. Potency, µM (series often up to 114 µM), for the others: top-dose activity change, negative = inhibition, usual class: inhibitors. AlphaScreen HP1-beta / biotin-H3K9me3 peptide binding. AID 540317. hit rate 0.56% among 390,000; further: nearly all actives have a fitted effect of over 70% in size
Target sequence (P83916 whole entry, looked up): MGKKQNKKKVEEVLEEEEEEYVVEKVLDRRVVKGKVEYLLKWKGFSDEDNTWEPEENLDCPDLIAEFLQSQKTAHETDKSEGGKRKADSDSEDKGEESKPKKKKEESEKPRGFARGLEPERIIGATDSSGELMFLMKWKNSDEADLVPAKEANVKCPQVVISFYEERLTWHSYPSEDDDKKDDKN
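Compound inhibition of the preformed complex between 50 nM HP1-beta and 50 nM biotinylated H3K9me3 peptide was read by AlphaScreen. Buffer was PBS pH 7.4 with 0.01% Tween-20. Incubations ran 30 min at room temperature, with 10 ug/mL donor/acceptor beads.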
VDR inh: vitamin D3 receptor (human) inhibition | AID 504847 | Potency, µM, without a hit: max response, negative = inhibition, usual class: inhibitors | VDR-SRC2-3 peptide fluorescence polarization, 2 h | P11473 | hit rate 0.93% among 400,000; further: on the % scale 0 is the no-effect control and ±100 the full control effect
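Two reagent solutions held at 4 deg C in the dark were dispensed, compounds pinned at 23 nl, and the mixture incubated 2 h at room temperature. Read-out: fluorescence polarization of VDR–SRC2-3 peptide binding.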
JMJD2A Tudor: inhibitors of human JMJD2A Tudor domain; AID 504339; AlphaScreen JMJD2A-Tudor / H3K4me3 peptide binding; O75164; hit rate 4.4% among 390,000; Potency, µM (series often up to 114 µM), for the others: at the highest dose activity change, negative = inhibition, most hits filed as inhibitors; further: on the % scale 0 is the no-effect control and ±100 the full control effect; nearly all actives have a fitted effect of over 50% in size
PLK1 PBD inh: blocks phosphopeptide binding to human PLK1 polo-box domain; P53350; Plk1 PBD binding of FITC phosphopeptide, fluorescence polarization; Potency, µM, for the others: max response, negative = inhibition, hits mostly inhibitors; hit rate 2.8% among 360,000; further: series mostly up to about 57 µM; on the % scale 0 is the no-effect control and ±100 the full control effect; nearly all actives have a fitted effect of over 65% in size
G9a inh: G9a (human) methyltransferase inhibition | Q96KQ7 | G9a H3K9 monomethylation, AlphaScreen, 2 h | Potency, µM (series often up to 102 µM), without a hit: top-dose activity, negative = inhibition, usual class: inhibitors | hit rate 8.8% among 350,000 | AID 504332; further: on the % scale 0 is the no-effect control and ±100 the full control effect; nearly all actives have a fitted effect of over 75% in size
Target sequence (Q96KQ7 913-1193 limits assumed): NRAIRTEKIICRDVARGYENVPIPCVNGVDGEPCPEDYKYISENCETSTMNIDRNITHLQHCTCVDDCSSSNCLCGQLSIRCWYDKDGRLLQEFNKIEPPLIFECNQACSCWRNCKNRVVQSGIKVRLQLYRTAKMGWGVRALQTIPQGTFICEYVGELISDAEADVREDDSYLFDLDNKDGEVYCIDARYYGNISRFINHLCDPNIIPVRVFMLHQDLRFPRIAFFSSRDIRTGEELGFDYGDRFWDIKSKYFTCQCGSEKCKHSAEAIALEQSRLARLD
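AlphaScreen detection with an anti-monomethyl H3K9 antibody quantified product after a 2 h room-temperature reaction containing 500 nM biotinylated H3K9 peptide, 20 µM SAM and 20 nM enzyme, which had been preincubated 15 min with compound.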
BAZ2B inh: BAZ2B (human) inhibition; AlphaScreen BAZ2B-H3K14Ac peptide displacement; Potency, µM (top dose mostly 114 µM), inactives show at the top dose activity change, negative = inhibition, actives largely listed as inhibitors; hit rate 4.4% among 360,000; AID 504333; further: on the % scale 0 is the no-effect control and ±100 the full control effect; nearly all actives have a fitted effect of over 60% in size
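AlphaScreen displacement of biotin-H3(5-23)K14Ac peptide (50 nM final) from BAZ2B (50 nM final) in PBS pH 7.4, 0.01% Tween-20; complex preformed 30 min RT, then compounds (top 110 uM) 30 min RT, beads 20 min dark.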
An asterisk follows results filed as active; ? = inconclusive; nt = no result shown; ! = not active in a repeat; [ ] = another dose, or the depositor's remark. The call rests on the fitted dose curve; in most records, active means well fitted curve in the direction sought with a large enough effect; inconclusive means small, poorly fitted or top-dose-only effect, or another doubt; inactive means no such curve, though single readings can be large; an effect the other way counts as inactive or inconclusive. Potency means the concentration at half of the fitted maximal effect.

SMILES	HP1b chromo inh	VDR inh	JMJD2A Tudor	PLK1 PBD inh	G9a inh	BAZ2B inh
CCOC(=O)C1=NOC(COc2ccccc2C=O)C1 (stereo not drawn)	-5%	?	?	27µM*	3%	10%
Cc1ccnc(NS(=O)(=O)c2ccc(NC(=O)Cc3cccs3)cc2)n1	-33%	23%	32µM*	?	5%[12.7 µM]	50µM*
O=C(NC(=S)Nc1cccc(Cl)c1N1CCCCC1)c1ccco1	-13%	-19%	-32%	-5%	-44%	?
CSC1=NSC2=NC(=O)/C(=C\c3ccc(OC(=O)c4ccco4)cc3)C(=N)N12	14%	-1%	-10%	?	?	?
COC(=O)c1c(NC(=O)Cc2ccccc2)sc2c1C(C(=O)OC)CC2 (stereo not drawn)	-8%	14%	-13%	17µM*	40µM*	?
COc1ccccc1Nc1c2c(nc3ccc(NC(=O)c4cccc(OC)c4OC)cc13)CCCC2	16%	-28%	?	nt	?	-37%
O=S(=O)(NC1CC(NS(=O)(=O)OCC(Cl)(Cl)Cl)C2CCCCC12)OCC(Cl)(Cl)Cl (stereo not drawn)	64%	-19%	1%	-6%	?	?
Cc1ccc(NC(=O)CN2C(=O)c3ccccc3C2=O)c(C)c1	23%	-4%	-7%	2%	?	-4%
COc1nc(-c2cccc([N+](=O)[O-])c2)nc2ccccc12	36%	-25%	11%	1%	-30%	-3%
CCNc1ccc(C(=O)O)cc1N	21%	79µM*	-9%	-3%	?	-34%
COc1cc2c(c(O)c1OC)-c1c(cc(OC)c(OC)c1O)[C@@H](OC(=O)c1ccccc1)[C@@](C)(O)[C@@H](C)[C@@H]2OC(C)=O	nt	nt	nt	nt	14%[59 µM]	50µM*
Cc1ccc(CN(C(=O)COc2ccc(C)c(C)c2)C2CCS(=O)(=O)C2)o1 (stereo not drawn)	-8%	-27%	?	27µM*	-9%	-21%[57.1 µM]
Cn1c(=O)oc2cc(S(=O)(=O)Nc3ccc(F)cc3)ccc21	21%	-1%	-5%	-4%	24%	6%
CCOc1ncccc1C(=O)Nc1ccc(C)c(S(=O)(=O)N2CCCCCC2)c1	46%	-13%	20µM*	-14%	12%[59 µM]	0%
O=C(CSc1ccc2ccccc2n1)N1CCC(c2noc3ccc(F)cc23)CC1	26%	3%	-22%	-5%	7%[59 µM]	-1%
CC1=CC(c2ccc(Cl)cc2)n2nc(NC(=O)CCCC(=O)O)nc2N1 (stereo not drawn)	-3%	-12%	25µM*	-15%	50µM*	?
Cc1ccc(NCC(=O)N/N=C/c2cccn2C)cc1	-26%	-4%	?	-9%	nt	40µM*
C=CCc1cccc(/C=N/c2ncn[nH]2)c1O	11%	-3%	-18%[57.1 µM]	-26%	-4%[12.7 µM]	-34%
O=C(CCNC(=O)c1ccccc1)NNC(=O)c1ccc(F)cc1	11%	-21%	-15%	-14%	nt	nt
Cc1ccc(NS(=O)(=O)c2ccc(F)cc2)cc1C	nt	nt	-3%	nt	nt	nt
O=C(CSCc1ccc(F)cc1)NCc1ccc(F)cc1	28%	-20%	100µM*!	-13%	18%[59 µM]	0%
CCN1C(=O)N[C@H](c2ccc(Br)cc2)C(C(C)=O)=C1C	25%	-15%	-22%	-27%	45µM*	3%
OCCN(CCCn1c(C(F)(F)F)nc2ccccc21)c1nc(CN2CCCCC2)cs1	40%	-21%	-13%	4%	-10%	-10%
O=[N+]([O-])c1cc([N+](=O)[O-])c(Oc2cccc3ccccc23)cc1NN1CCCCC1	-16%	0%	?	-3%	nt	nt
CCN=C1S/C(=C\c2ccc(-c3cccc(C(=O)O)c3)o2)C(=O)N1CC	47%	-21%	?	?	40µM*	?
COC(=O)N1[C@H]2CC[C@@]3(C)CC(=O)C[C@]1(C)C3c1ccccc12	nt	1%	nt	nt	nt	nt
Cc1ccc2c(=O)c(C(=O)c3ccc(F)cc3)cn(CC(=O)NCc3ccccc3)c2n1	23%	9%	-8%	nt	-12%[59 µM]	8%[57.1 µM]
Clc1ccc(N/N=C/c2cccnc2)cc1	3%	-13%	?	-1%	4µM*	?
